From PubChem
HP1b chromo inh = HTS for Inhibitors of HP1-beta Chromodomain Interactions with Methylated Histone Tails; Chromobox protein homolog 1 (Homo sapiens), P83916; AlphaScreen HP1-beta / biotin-H3K9me3 peptide binding; Potency, µM (highest dose often 114 µM), for inactives: top-dose activity change, negative = inhibition, actives largely listed as inhibitors; 390,000 tested, 0.56% active; AID 540317, 2011; also: potency is read from the fitted curve at half-maximal effect; nearly all actives have a fitted effect of over 70% in size
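AlphaScreen: HP1-beta (50 nM) preformed 30 min with biotin-H3(1-18)K9me3 peptide (50 nM) in PBS pH 7.4, 0.01% Tween-20. Compound added for 30 min at RT, then streptavidin donor/nickel chelate acceptor beads (10 ug/mL) for 30 min.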
G9a inh = qHTS Assay for Inhibitors of Histone Lysine Methyltransferase G9a; AID 504332, 2011; G9a H3K9 monomethylation, AlphaScreen, 2 h; Potency, µM (series often up to 102 µM), for inactives: at the highest dose activity, negative = inhibition, hits mostly inhibitors; 350,000 tested, 8.8% active; Histone-lysine N-methyltransferase EHMT2 (Homo sapiens), Q96KQ7; also: potency is read from the fitted curve at half-maximal effect; % is scaled to controls: 0 for no effect and ±100 for the full control effect; nearly all actives have a fitted effect of over 75% in size
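G9a (20 nM) preincubated 15 min RT with compounds, then 500 nM biotinylated H3K9 peptide and 20 uM SAM added; 2 h RT reaction. Monomethyl-H3K9 product detected by AlphaScreen with anti-H3K9me1 antibody, streptavidin donor and anti-rabbit IgG acceptor beads.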
BAZ2B inh = qHTS Assay for Inhibitors of BAZ2B; Bromodomain adjacent to zinc finger domain protein 2B (Homo sapiens), Q9UIF8; AlphaScreen BAZ2B-H3K14Ac peptide displacement; Potency, µM (highest dose often 114 µM), without a hit: top-dose activity change, negative = inhibition, usual class: inhibitors; 360,000 tested, 4.4% active; AID 504333, 2011; also: potency is read from the fitted curve at half-maximal effect; % is scaled to controls: 0 for no effect and ±100 for the full control effect; nearly all actives have a fitted effect of over 60% in size
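In this displacement format the biotinylated H3(5-23) peptide acetylated at Lys14 serves as ligand at 50 nM, with BAZ2B at 50 nM in PBS pH 7.4 containing 0.01% Tween-20. Donor and acceptor beads are 10 ug/mL final.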
PLK1 PBD inh = qHTS for Inhibitors of PLK1-PDB (polo-like kinase 1 - polo-box domain): Primary Screen | Serine/threonine-protein kinase PLK1 (Homo sapiens), P53350 | Plk1 PBD binding of FITC phosphopeptide, fluorescence polarization | Potency, µM, inactives show max response, negative = inhibition, actives largely listed as inhibitors | 360,000 tested, 2.8% active | AID 720504, 2013; also: potency is read from the fitted curve at half-maximal effect; series mostly up to about 57 µM; % is scaled to controls: 0 for no effect and ±100 for the full control effect; nearly all actives have a fitted effect of over 65% in size
PI5P4Ka inh = qHTS for Inhibitors of phosphatidylinositol 5-phosphate 4-kinase (PI5P4K) | PI5P4Kalpha enzyme, ADP-Glo luminescence, 60 min; hits give low values | 330,000 tested, 1.2% active | max response, % | Phosphatidylinositol 5-phosphate 4-kinase type-2 alpha (Homo sapiens), P48426; active = max response of -50% or lower; inconclusive = between -30% and -50%; inactive = -30% or higher; also: value at the top dose of about 77 µM; % is scaled to controls: 0 for no effect and ±100 for the full control effect
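qHTS, 1536-well: enzyme/substrate mix, compound by pin tool, 5 microM ATP final; RT 60 min; ADP-Glo reagents 1 (45 min) then 2 (30 min); luminescence.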
JMJD2A Tudor = qHTS Assay for Inhibitors of JMJD2A-Tudor Domain; AlphaScreen JMJD2A-Tudor / H3K4me3 peptide binding; Potency, µM (highest dose often 114 µM), for the others: at the top dose activity change, negative = inhibition, most hits filed as inhibitors; 390,000 tested, 4.4% active; also: potency is read from the fitted curve at half-maximal effect; % is scaled to controls: 0 for no effect and ±100 for the full control effect; nearly all actives have a fitted effect of over 50% in size
Target sequence (O75164 whole entry, looked up, the tested form may be a part): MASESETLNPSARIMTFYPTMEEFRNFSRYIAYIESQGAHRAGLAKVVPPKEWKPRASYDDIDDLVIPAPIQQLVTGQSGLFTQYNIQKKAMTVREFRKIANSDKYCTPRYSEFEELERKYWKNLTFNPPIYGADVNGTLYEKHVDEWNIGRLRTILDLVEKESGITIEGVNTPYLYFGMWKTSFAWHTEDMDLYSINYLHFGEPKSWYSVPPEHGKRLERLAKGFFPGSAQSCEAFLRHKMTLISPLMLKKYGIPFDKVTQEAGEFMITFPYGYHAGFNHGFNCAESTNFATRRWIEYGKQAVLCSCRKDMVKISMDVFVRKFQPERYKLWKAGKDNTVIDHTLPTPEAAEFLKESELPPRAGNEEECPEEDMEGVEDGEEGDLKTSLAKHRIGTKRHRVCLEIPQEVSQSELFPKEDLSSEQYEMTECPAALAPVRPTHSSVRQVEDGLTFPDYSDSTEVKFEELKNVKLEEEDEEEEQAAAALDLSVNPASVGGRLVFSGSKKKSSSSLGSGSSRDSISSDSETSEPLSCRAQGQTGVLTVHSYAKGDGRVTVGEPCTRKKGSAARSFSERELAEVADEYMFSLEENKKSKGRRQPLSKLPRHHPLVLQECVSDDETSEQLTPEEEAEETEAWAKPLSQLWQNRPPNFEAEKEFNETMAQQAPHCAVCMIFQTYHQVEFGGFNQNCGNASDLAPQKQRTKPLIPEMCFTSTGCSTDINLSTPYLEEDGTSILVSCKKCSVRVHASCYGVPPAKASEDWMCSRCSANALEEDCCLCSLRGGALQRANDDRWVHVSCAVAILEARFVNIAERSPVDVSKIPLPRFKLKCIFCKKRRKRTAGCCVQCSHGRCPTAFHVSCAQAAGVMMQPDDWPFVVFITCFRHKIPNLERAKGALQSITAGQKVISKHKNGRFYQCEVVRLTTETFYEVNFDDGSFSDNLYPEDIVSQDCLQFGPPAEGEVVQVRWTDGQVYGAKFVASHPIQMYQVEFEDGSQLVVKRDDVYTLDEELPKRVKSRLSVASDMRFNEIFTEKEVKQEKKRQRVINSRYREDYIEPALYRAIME
Active calls of the source: *; ! = a repeat was not active; [ ] = remark or other dose. Compounds with a hit are over-represented: about 12% of the library has one in this group of screens. Unless noted, calls follow the shape of the dose curve; as a rule, active = well fitted curve in the direction sought with a large enough effect; inconclusive = small, poorly fitted or top-dose-only effect, or another doubt; inactive = no such curve, though single readings can be large; an effect the other way counts as inactive or inconclusive.

What do the screens show for `COc1ccc(C(=O)[C@H]2[C@H]3C(=O)N(c4ccc(OC(C)=O)cc4)C(=O)[C@H]3C3C=CC=NN32)cc1` (stereo partly drawn)?
HP1b chromo inh: 6%; BAZ2B inh: -20%; PLK1 PBD inh: -5%; PI5P4Ka inh: 0; JMJD2A Tudor: -23%

How did CC(C)(C)OC(=O)N1CCC(c2c(C(=O)NC3CCN(Cc4ccccc4)CC3)cnn2-c2cccc(F)c2)CC1 do in these assays?
HP1b chromo inh: 10%; G9a inh: -25%[59 µM]; BAZ2B inh: 3%[57.1 µM]; JMJD2A Tudor: -21%

How did S=c1nc(-c2csc3c2CCCC3)[nH][nH]1 do in these assays?
HP1b chromo inh: inconclusive; G9a inh: 16%[0.501 µM]; BAZ2B inh: -3%; PLK1 PBD inh: 27µM*; PI5P4Ka inh: inconclusive; JMJD2A Tudor: inconclusive

Results for CCc1ccccc1NC(=O)CN1C(=O)CCSc2ccc(S(=O)(=O)N3CCCC3)cc21 ?
HP1b chromo inh: 10%[57 µM]; G9a inh: 13%[59 µM]; BAZ2B inh: -4%; JMJD2A Tudor: -10%

Results for COC(=O)CSc1nc2ccc(C)cc2[nH]1 ?
HP1b chromo inh: 34%; G9a inh: 28µM*; BAZ2B inh: 1%; PLK1 PBD inh: 2%; PI5P4Ka inh: 1; JMJD2A Tudor: -23%

Results for O=C(COC(=O)c1ccc(Br)o1)NCc1ccco1 ?
HP1b chromo inh: -7%; PLK1 PBD inh: -11%; PI5P4Ka inh: inconclusive; JMJD2A Tudor: 79µM*

What do the screens show for `COc1cc(C(=O)NC(=S)Nc2ccccc2[N+](=O)[O-])cc(OC)c1OC`?
HP1b chromo inh: inconclusive; G9a inh: inconclusive; BAZ2B inh: inconclusive; PLK1 PBD inh: 21µM*; PI5P4Ka inh: -5; JMJD2A Tudor: 28µM*

How did CS(=O)(=O)c1ccccc1-c1nnc(NC(=O)CCS(=O)(=O)c2ccc(Cl)cc2)o1 do in these assays?
HP1b chromo inh: 45%; G9a inh: 6%; BAZ2B inh: inconclusive; PLK1 PBD inh: -12%; PI5P4Ka inh: -2; JMJD2A Tudor: inconclusive

How did O=C(CN1CCc2ccccc2C1)Nc1ccc(OC(F)(F)F)cc1 do in these assays?
HP1b chromo inh: 85%; G9a inh: -14%[2.33 µM]; BAZ2B inh: 18%; PLK1 PBD inh: -16%; PI5P4Ka inh: 22; JMJD2A Tudor: 30%

Results for O=C(N[C@@H](Cc1ccccc1)C(=O)NC1CC1)c1ccc(Cl)cc1 ?
HP1b chromo inh: 1%; G9a inh: 11%; BAZ2B inh: -14%; PLK1 PBD inh: -15%; PI5P4Ka inh: 2; JMJD2A Tudor: -4%

What do the screens show for `Cc1nnc(SCC(=O)Nc2cccc(S(=O)(=O)N3CCCCC3)c2)s1`?
HP1b chromo inh: 13%; G9a inh: 10%[2.33 µM]; BAZ2B inh: -3%; PLK1 PBD inh: -12%; PI5P4Ka inh: -1; JMJD2A Tudor: -11%

What do the screens show for `CCOC(=O)c1ccc(N2CN=C3SCC(=O)N3C2)cc1`?
HP1b chromo inh: 30%; G9a inh: 13%[59 µM]; BAZ2B inh: 2%; PLK1 PBD inh: -3%; PI5P4Ka inh: -1; JMJD2A Tudor: -6%

How did CCOC(=O)C1(CCC(C)C)CC(CSc2nc3ccccc3[nH]2)OC1=O (stereo not drawn) do in these assays?
HP1b chromo inh: 50%; G9a inh: 14%[12.7 µM]; BAZ2B inh: inconclusive; PLK1 PBD inh: 0%; JMJD2A Tudor: -10%

Results for O=C(COc1ccc(Cl)cc1)Nc1nnc(S(=O)(=O)N2CCCCCC2)s1 ?
HP1b chromo inh: inconclusive; G9a inh: 3.2µM*!; BAZ2B inh: 1.8µM*!; PLK1 PBD inh: -7%; PI5P4Ka inh: -10; JMJD2A Tudor: 10µM*!

What do the screens show for `CCn1c(C)cc(/C=C2\NC(=O)N(Cc3ccccc3)C2=O)c1C`?
HP1b chromo inh: 7%; G9a inh: 13µM*; BAZ2B inh: -32%; PLK1 PBD inh: -2%; PI5P4Ka inh: -17; JMJD2A Tudor: 89µM*
